Test in all cases: Primary Screen for Target Class Profiling of Small Molecule Inhibitors of Methyltransferases
For experiment [1], the target named is Catechol O-methyltransferase (Homo sapiens) (UniProt P21964). To be noted: purified enzyme, MTase-Glo SAH luminescence; activity change, negative = inhibition: at 40 µM, stronger effect = lower value; outcome: 40 uM. From the text: (§1) PI: Matthew D. Hall Ph.D. and Quinlin M. Hanson Ph.D.
(§2) National Center for Advancing Translational Sciences (NCATS)
(§3) National Institute of Health (NIH), Rockville, MD
(§4) Target class profiling (TCP) is a chemical biology approach amenable to investigating understudied biological targets. TCP is achieved by developing a generalizable assay platform and applying it to screen a curated set of compound libraries against representative members of a target class. Small molecule methyltransferases (SMMTase) are a subclass of methyltransferase that act on metabolites to modulate signaling pathways, metabolize xenobiotics, or balance the available methyl pool. We screened four curated libraries totaling 27,574 unique compounds against the SMMTases nicotinamide N-methyltransferase (NNMT), phenylethanolamine N-methyltransferase (PNMT), histamine N-methyltransferase (HNMT), glycine N-methyltransferase (GNMT), catechol O-methyltransferase (COMT), and guanidinoacetate N-methyltransferase (GAMT). The data generated by this TCP can be leveraged for informed tool molecule development. For example, in the associated publication we identified a chemotype of HNMT-selective inhibitors. Additionally, we identified a putative SMMTase-selective inhibitor with potential as a tool molecule for studying broader methyltransferase biology.
(§5) High-through put screening assays were developed at the National Center for Advancing Translational Science (NCATS) for the enzymes NNMT, PNMT, HNMT, GNMT, COMT, and GAMT. Enzymatic activity was measured as a function of SAM cofactor conversion using the MTase Glo kit (Promega) for all enzymes. All assays were performed in 1536-well format with substrates and SAM concentrations at KM values. Enzyme concentration and assay timing were optimized for 10-20% SAM conversion. Initial screening of 27,574 compounds was done as single-point assays using the highest compound concentration (40 uM). […] These compounds were replated in 11-point dose response and assayed against NNMT, PNMT, HNMT, GNMT, COMT, GAMT, and a counter-assay. The IC50 and efficacy (maximal response) values were determined for each dose-response curve. These values are also accounted for in the area under the curve (AUC) values.
(§6) PROTOCOL TABLE (as described by Inglese J, Shamu CE and Guy RK. 2007)
(§7) SEQUENCE No. (e.g., 1, 2, 3, etc.); […] (e.g., Cells, Incubation, Reagent, etc.); VALUE; DESCRIPTION.
(§8) 1; Reagent; 2 uL; SMMTase Enzyme (2x) in reaction buffer, columns 1- 48.
(§9) 2; Reagent; 1 uL; SAM (4x) in reaction buffer, columns 1-48.
(§10) 3; Controls; 23 nL; DMSO in column 4; sinefungin in DMSO (0 uM - 40 uM) in 7-point 1:2 dilution series (n = 2) in column 2.
(§11) 4; Compounds; 23 nL; Columns 5-48.
(§12) 5; Reagent; 1 uL; Substrate (4x) in reaction buffer, columns 2-48.
(§13) 6; Time; 20-30 min; Incubation.
(§14) 7; Reagent; 1 uL; MTase-Glo reagent (5X), columns 1-48.
(§15) 8; Time; 30 min; Incubation.
(§16) 9; Reagent; 5 uL; MTase-Glo Detection reagent, columns 1-48.
(§17) 10; Time; 30 min; Incubation, luminescence evolution.
(§18) 11; Detection; Luminescence; ViewLux uHTS Microplate Imager (PerkinElmer).
(§19) NOTES (numbers refer to Sequence numbers above)
(§20) 1, 2, 5. White Medium Binding Greiner 1536-well plates (Cat #789175-F, Greiner Bio-One, Monroe, NC); Reaction buffer: 50 mM Tris, pH 8.0, 3 mM MgCl2, 1 mM EDTA, 50 mM NaCl, 1 mM DTT, and 0.1 mg/mL BSA. Evaporation was prevented by covering assay plates with metal lids containing holes to allow gas diffusion.
(§21) 1. Six SMMTase were profiled: HNMT, GNMT, PNMT, COMT, NNMT, GAMT
(§22) 5. The corresponding substrate was used for each enzyme: HNMT - 5.3 uM Histamine; GNMT - >500 uM Glycine; PNMT - 16.2 uM Norephinephrine; COMT - 13.7 uM Norephinephrine; NNMT - 3.8 uM Nicotinamide; GAMT - 2.5 uM Guanidinoacetate.6, 8, 10. Room temperature
(§23) 6. Final reaction conditions: 10 nM COMT, 5 uM SAM, 15 uM norepinephrine, 50 mM Tris, pH 8.0, 3 mM MgCl2, 1 mM EDTA, 50 mM NaCl, 1 mM DTT, and 0.1 mg/mL BSA; refer to tables 2 and S1 for specific timing.
8. […]

The target in experiment [2] is Glycine N-methyltransferase (Homo sapiens) (UniProt Q14749). To be noted: purified enzyme, MTase-Glo SAH luminescence; measured here: GNMT inhibition; at 40 µM; stronger effect = lower value.
Glycine N-methyltransferase (Homo sapiens), sequence (Q14749 whole entry, looked up): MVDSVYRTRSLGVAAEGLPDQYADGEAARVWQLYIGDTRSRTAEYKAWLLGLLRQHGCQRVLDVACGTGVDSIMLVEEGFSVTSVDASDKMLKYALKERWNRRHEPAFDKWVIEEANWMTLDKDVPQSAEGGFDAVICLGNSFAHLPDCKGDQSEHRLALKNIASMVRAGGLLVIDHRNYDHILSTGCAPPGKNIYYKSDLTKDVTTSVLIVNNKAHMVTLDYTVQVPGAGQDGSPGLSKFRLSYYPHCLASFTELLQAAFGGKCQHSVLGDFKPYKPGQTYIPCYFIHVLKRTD
Excerpt: as §1, §2, §3, §4, §5, §6, §7, §8, §9, §10, §11, §12, §13, §14, §15, §16, §17, §18, §19, §20, §21, §22, §23
8. […]

Experiment [3] deals with Guanidinoacetate N-methyltransferase (Homo sapiens) (UniProt Q14353). To be noted: purified enzyme, MTase-Glo SAH luminescence; measured here: GAMT inhibition; at 40 µM; stronger effect = lower value.
Excerpt: as §1, §2, §3, §4, §5, §6, §7, §8, §9, §10, §11, §12, §13, §14, §15, §16, §17, §18, §19, §20, §21, §22, §23
8. […]

The target of experiment [4] is Histamine N-methyltransferase (Homo sapiens) (UniProt P50135). To be noted: purified enzyme, MTase-Glo SAH luminescence; measured here: HNMT inhibition; at 40 µM; stronger effect = lower value.
Histamine N-methyltransferase (Homo sapiens), sequence (P50135 whole entry, looked up): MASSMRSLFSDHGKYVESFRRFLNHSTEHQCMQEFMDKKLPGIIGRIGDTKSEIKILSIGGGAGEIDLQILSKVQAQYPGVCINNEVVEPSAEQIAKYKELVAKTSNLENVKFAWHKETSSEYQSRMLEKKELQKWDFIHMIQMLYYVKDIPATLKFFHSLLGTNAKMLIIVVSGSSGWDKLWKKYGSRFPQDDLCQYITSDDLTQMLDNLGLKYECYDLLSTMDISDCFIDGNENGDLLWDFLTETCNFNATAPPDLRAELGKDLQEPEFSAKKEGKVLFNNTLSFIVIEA
Excerpt: as §1, §2, §3, §4, §5, §6, §7, §8, §9, §10, §11, §12, §13, §14, §15, §16, §17, §18, §19, §20, §21, §22, §23
8. […]

The target of experiment [5] is Nicotinamide N-methyltransferase (Homo sapiens) (UniProt P40261). To be noted: purified enzyme, MTase-Glo SAH luminescence; measured here: NNMT inhibition; at 40 µM; stronger effect = lower value.
Nicotinamide N-methyltransferase (Homo sapiens), sequence (P40261 whole entry, looked up): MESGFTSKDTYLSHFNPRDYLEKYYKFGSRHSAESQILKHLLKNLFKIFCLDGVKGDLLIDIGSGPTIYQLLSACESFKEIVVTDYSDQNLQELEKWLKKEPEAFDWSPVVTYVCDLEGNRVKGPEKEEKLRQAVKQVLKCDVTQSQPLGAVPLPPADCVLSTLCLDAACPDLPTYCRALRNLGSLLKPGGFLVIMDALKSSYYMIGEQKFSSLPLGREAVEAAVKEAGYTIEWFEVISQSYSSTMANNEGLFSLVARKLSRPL
Excerpt: as §1, §2, §3, §4, §5, §6, §7, §8, §9, §10, §11, §12, §13, §14, §15, §16, §17, §18, §19, §20, §21, §22, §23
8. […]

The target of experiment [6] is Phenylethanolamine N-methyltransferase (Homo sapiens) (UniProt P11086). To be noted: purified enzyme, MTase-Glo SAH luminescence; measured here: PNMT inhibition; at 40 µM; stronger effect = lower value.
Phenylethanolamine N-methyltransferase (Homo sapiens), sequence (P11086 whole entry, looked up): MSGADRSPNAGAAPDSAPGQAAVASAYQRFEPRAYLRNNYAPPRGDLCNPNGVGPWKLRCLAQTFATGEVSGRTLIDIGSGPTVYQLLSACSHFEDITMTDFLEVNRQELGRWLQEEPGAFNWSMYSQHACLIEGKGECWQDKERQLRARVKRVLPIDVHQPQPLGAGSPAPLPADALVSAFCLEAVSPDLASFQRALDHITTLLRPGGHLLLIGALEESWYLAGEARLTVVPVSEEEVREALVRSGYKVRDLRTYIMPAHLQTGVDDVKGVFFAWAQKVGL
Excerpt: as §1, §2, §3, §4, §5, §6, §7, §8, §9, §10, §11, §12, §13, §14, §15, §16, §17, §18, §19, §20, §21, §22, §23
8. […]

Several values for one entry are separate records, joined by “and”; a condition that tells them apart may be missing. Identical values can stand only once. In all, about 25,000 compounds went through this assay and about 970 (3.9%) were called active. Inconclusive results (about 8%) are left out. The rule behind the calls is not given here. The entries come from a sample that favours actives as a whole.
% is set by controls: 0 for no effect and ±100 for the full control effect.

Catechol O-methyltransferase (Homo sapiens), sequence (P21964 whole entry, looked up): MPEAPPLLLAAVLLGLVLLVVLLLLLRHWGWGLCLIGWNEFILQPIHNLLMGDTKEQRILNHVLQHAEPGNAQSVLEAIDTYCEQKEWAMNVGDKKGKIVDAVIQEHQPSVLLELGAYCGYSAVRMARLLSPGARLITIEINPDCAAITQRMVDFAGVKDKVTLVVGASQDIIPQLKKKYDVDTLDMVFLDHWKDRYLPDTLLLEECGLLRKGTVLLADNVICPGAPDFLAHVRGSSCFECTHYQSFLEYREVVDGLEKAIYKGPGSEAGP

Consider `COc1ccc(NC(=O)CSc2nnc3n(CCCOC(C)C)c(=O)c4ccccc4n23)cc1`, for which the activity change, negative = inhibition in experiment [1] was 6.36% (inactive); in experiment [2], 1.3%; in experiment [3], 1.9%; in experiment [4], 7.77%; in experiment [5], 6.56%; in experiment [6], 5.87%.

On to `CC(C)(C)c1ccc(S(=O)(=O)NCc2ccc(C(=O)Nc3cccnc3)cc2)cc1`, for which the activity change, negative = inhibition is -2.26% (inactive) in experiment [1]; -3.93% in experiment [2]; -2.21% in experiment [3]; -1.56% in experiment [4]; -14.6% in experiment [5]; -7.18% in experiment [6].

As for `Cc1cn(CCN2CCN(c3ccccc3-c3cc(C#N)cc(C(=O)NCCCN4CCCC4)c3)CC2)c2ccccc12`, the activity change, negative = inhibition in experiment [1] was -11% (active) and 25.9% (active); in experiment [2], 0.523% and -14.2%; in experiment [3], 12%; in experiment [4], -86.5% and -77.8%; in experiment [5], -17.4% and 7.48%; in experiment [6], -1.62% and 35.5%.

`COc1cc2ncnc(Nc3cccc(Cl)c3F)c2cc1OC(=O)N1CCN(C)C[C@H]1C`: the activity change, negative = inhibition in experiment [1] is -20.9% (inactive); in experiment [2], -14.7%; in experiment [3], 0.224%; in experiment [4], -20.1%; in experiment [5], -5.9%; in experiment [6], -15.1%.

`Cc1ccc(C(=O)COC(=O)C(Cc2c[nH]c3ccccc23)NC(=O)c2ccc(Br)cc2)cc1` (configuration not stated): the activity change, negative = inhibition in experiment [1] is 9.4% (inactive); in experiment [2], 10.7%; in experiment [3], 0%; in experiment [4], 6.18%; in experiment [5], -1.05%; in experiment [6] it was 1.41%.

For `COc1cc(N)c(Cl)cc1C(=O)NC[C@@H]1CCN2CCC[C@@H]12`, the activity change, negative = inhibition was -17.2% (inactive) in experiment [1]; -4.41% in experiment [2]; -14.1% in experiment [3]; -11.2% in experiment [4]; -21.4% in experiment [5]; -18.4% in experiment [6].

For `C=C1C(=O)O[C@@H]2[C@H]1CC[C@H](C)[C@]1(CCC(=O)O1)C2(C)O` (some centres not stated), the activity change, negative = inhibition in experiment [1] is -16.8% (inactive); in experiment [2], 0%; in experiment [3] it was 7.54%; in experiment [4] it was 11.3%; in experiment [5], -3.81%; in experiment [6] it was 5.47%.

On to `COc1ccc(NC(=O)c2ccc(-c3ccc(C(=N)N)cc3C)cc2)cc1N1CCN(C)CC1`, for which the activity change, negative = inhibition in experiment [1] is -7.6% (active); in experiment [2], -8.27%; in experiment [3] it was -7.77%; in experiment [4], -66.3%; in experiment [5], -22.1%; in experiment [6] it was -8.76%.

Take `O=C1N2CCCC2CN1C1CCN(Cc2ccsc2)CC1` (configuration not stated): the activity change, negative = inhibition in experiment [1] is 3.52% (inactive); in experiment [2], -1.71%; in experiment [3] it was 0.192%; in experiment [4], 0.939%; in experiment [5] it was -3.94%; in experiment [6], 6.61%.

On to `CCCc1sc(NC(=O)C[C@H]2NC(=O)c3ccccc3NC2=O)nc1C(=O)OC`, for which the activity change, negative = inhibition is -0.596% (active) in experiment [1]; -52% in experiment [2]; 0.55% in experiment [3]; -1.11% in experiment [4]; -24.7% in experiment [5]; -7.16% in experiment [6].

On to `CCOc1ccccc1CN1C(=O)c2ccc(-c3ccco3)n2CC1(C)C(=O)NC1CCCCC1` (configuration not stated), for which the activity change, negative = inhibition was 5.26% (inactive) in experiment [1]; -1.1% in experiment [2]; 0% in experiment [3]; 5.47% in experiment [4]; 3.87% in experiment [5]; 0.061% in experiment [6].

In the case of `COc1ccc(CNc2nc3c(S(=O)(=O)c4ccc(C)cc4)nnn3c3ccccc23)cc1`, the activity change, negative = inhibition is -0.038% (inactive) in experiment [1]; -2.81% in experiment [2]; 0.613% in experiment [3]; 3.99% in experiment [4]; 0% in experiment [5]; -4.71% in experiment [6].

The values above are taken from PubChem BioAssay AID1745853 (National Center for Advancing Translational Sciences (NCATS), 2022).
